# Hits are enriched below; roughly 7% of the tested compounds scored in any of these assays.
# KLK7 zymogen act: activates the human kallikrein-7 zymogen; purified proKLK7, EDANS-DABCYL substrate fluorescence; 100% is mature enzyme control, 0% vehicle; activation, % at 7 µM; 0.9% of 370,000 active;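 active = activation above the mean of all tested compounds plus 3 SD, computed per campaign excluding outliers beyond control limits, cut at about 13% in these data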
# ADAM17 inh: ADAM17 inhibition, QFRET primary screen. inhibition, % at 6.95 µM. 0.83% of 370,000 active. recombinant ADAM17, EDANS/DABCYL FRET peptide cleavage. P78536;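 active = inhibition above the mean of compounds lying between control limits plus 3 SD, set per campaign, cut at about 8.5% in these data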;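 note: 0% = DMSO-only wells as the low control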
# NR3A LBD binder: modulates the human NR3A ligand-binding domain. NR3A LBD differential scanning fluorimetry, Tm shift; 0% = protein alone, 100% = glycine-bound protein. Tm shift relative to glycine control, % at 25 µM. 2.5% of 340,000 active;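 active = melting temperature shift of at least 10% of the positive control shift, at one fixed dose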
# AHR act: activators of human aryl hydrocarbon receptor. 2.5% of 320,000 active. activation, % at 5 µM. AHR-responsive luciferase reporter cells, luminescence. P35869; in the data active = activation above about 47%;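 note: 0% = vehicle wells and 100% = reference agonist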
# Target sequence (P35869 whole entry, looked up): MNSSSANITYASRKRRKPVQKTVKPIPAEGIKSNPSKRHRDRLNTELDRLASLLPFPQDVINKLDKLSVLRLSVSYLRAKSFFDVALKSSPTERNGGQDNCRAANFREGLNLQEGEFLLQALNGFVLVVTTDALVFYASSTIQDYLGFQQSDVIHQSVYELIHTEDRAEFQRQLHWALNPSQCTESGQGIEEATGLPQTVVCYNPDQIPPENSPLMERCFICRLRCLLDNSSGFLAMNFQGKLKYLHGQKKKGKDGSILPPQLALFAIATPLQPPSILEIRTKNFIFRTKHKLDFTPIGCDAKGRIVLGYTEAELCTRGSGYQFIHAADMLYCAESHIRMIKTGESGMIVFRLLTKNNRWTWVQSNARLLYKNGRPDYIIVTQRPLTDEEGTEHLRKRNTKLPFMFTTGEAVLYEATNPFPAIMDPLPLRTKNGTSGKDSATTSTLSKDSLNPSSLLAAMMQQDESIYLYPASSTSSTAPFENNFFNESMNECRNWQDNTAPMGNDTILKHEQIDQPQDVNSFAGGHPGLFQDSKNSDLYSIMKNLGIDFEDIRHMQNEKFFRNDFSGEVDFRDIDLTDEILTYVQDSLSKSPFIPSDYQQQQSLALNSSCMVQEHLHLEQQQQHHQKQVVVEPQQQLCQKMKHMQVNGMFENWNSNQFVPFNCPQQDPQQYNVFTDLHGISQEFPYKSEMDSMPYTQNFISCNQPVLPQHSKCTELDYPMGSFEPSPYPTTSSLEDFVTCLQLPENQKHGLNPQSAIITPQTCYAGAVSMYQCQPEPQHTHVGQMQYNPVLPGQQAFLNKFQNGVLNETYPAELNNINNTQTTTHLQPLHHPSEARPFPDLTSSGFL
# rCAG RNA binder: r(CAG) repeat RNA binding; TO-PRO-1 dye displacement fluorescence; inhibition, % at 3 µM; 1.3% of 370,000 active;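 active = inhibition above the plate cutoff, the mean of all test compounds on that plate plus 3 SD, cut at about 35% in these data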;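 note: 0% = DMSO alone and 100% = 100 µM mitoxantrone as full dye displacement; higher means more dye released from RNA so lower well fluorescence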
# ADAM10 inh: inhibits human ADAM10. 0.62% of 370,000 active. AID 720582. O14672. inhibition, % at 7 µM. recombinant ADAM10, EDANS/DABCYL FRET peptide cleavage, 3 h;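 active = inhibition above a per-campaign cutoff equal to the mean of compounds falling between control-based bounds plus 3 SD, cut at about 20% in these data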;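 note: 0% = DMSO wells while the 100% control is not disclosed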
# rCAG bind conf: r(CAG) RNA repeat binding, confirmation; shares compounds with rCAG RNA binder; TO-PRO-1 dye displacement fluorescence; inhibition, % at 3 µM; 70% of 4,300 active;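 active = inhibition above a per-plate cutoff, the mean inhibition of sample wells plus 3 SD, cut at about 35% in these data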;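 note: loss of TO-PRO-1 fluorescence as compound displaces dye from 1x1 AA loop RNA; 0% = DMSO only wells and 100% = 100 µM mitoxantrone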
# DNA CAG counter: counter-screen for rCAG RNA binders: DNA CAG dye complex inhibitors | d(CAG) DNA oligo TO-PRO-1 dye displacement, fluorescence | inhibition, % at 3 µM | 94% of 4,300 active | shares compounds with rCAG RNA binder;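 active = inhibition above its plate's cutoff, the mean test-well inhibition plus 3 SD, cut at about 4.8% in these data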;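 note: 0% = DNA dye mix with DMSO and 100% = 100 µM mitoxantrone; hits displace the dye from DNA and so lower well fluorescence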
# dCAG dye DR: disrupts DNA CAG TO-PRO-1 complex in dose response | shares compounds with rCAG RNA binder | DNA CAG/GTC duplex TO-PRO-1 dye displacement fluorescence | IC50, µM | 20% of 250 active | AID 686960; in the data active = IC50 below about 10 µM
# Numbers without * were called inactive; i = inactive; x = no result given.
SMILES,KLK7 zymogen act,ADAM17 inh,NR3A LBD binder,AHR act,rCAG RNA binder,ADAM10 inh,rCAG bind conf,DNA CAG counter,others
O=C(Nc1ccc(Br)cc1C(=O)O)c1ccc2c(c1)C(=O)N(Cc1ccccc1)C2=O,1,2,2,3,49*,-5,87*,77*,
COc1ccc(Cl)cc1NC(=O)CSc1sc2c(O)cc(=O)[nH]c2c1C#N,1,0,-3,5,55*,-3,31,16*,
Cc1cc(Cl)ccc1OC(C)C(=O)Nc1ccc(C(=O)Nc2ccccc2C(=O)O)cc1 (stereo not given),0,4,15*,3,77*,10,87*,62*,
CCCCOc1cccc(C(=O)NC(=S)Nc2ccc(Cl)c(C(=O)O)c2)c1,0,3,-4,0,44*,6,49*,9.4*,dCAG dye DR=>30
CC(C)c1ccc([N+](=O)[O-])cc1S(=O)(=O)N1CCN(C)CC1,0,-2,2,-2,-3,-5,x,x,
COc1cccc(C(=O)N[C@H](C(=O)N2CCC[C@H]2C(=O)NCc2ccccc2)C(C)C)c1,1,0,x,x,0,0,x,x,
O=C(O)c1ccccc1NS(=O)(=O)c1cccc(NS(=O)(=O)c2cc(Br)ccc2Br)c1,0,1,5,1,69*,-4,61*,22*,
C[C@@H]1CN(S(=O)(=O)C(C)(C)C)[C@H](CCO)/C1=C\CCO,0,-2,x,x,2,-8,x,x,
N=C1S/C(=C\c2ccco2)C(=O)N1c1ccc2c(c1)OCO2,-1,-1,-1,35,38*,2,26,12*,
COc1ccc(C(=O)CC(=O)c2ccccc2O)cc1,11,i,3,8,3,i,x,x,
CCCCCC[C@H](CC)CN(C(=O)Oc1ccccc1)c1ccccc1,1,-5,x,x,2,-16,x,x,
Cc1ccc(/C=N/N2CCN(c3ccccc3)CC2)cc1,0,-5,-1,-4,-3,-15,x,x,
O=C(NNC(=S)Nc1ccccc1)NNC(=S)Nc1ccccc1,0,-1,2,4,2,4,x,x,
CC(C)=CC([C@]12C[C@H](CO)N[C@@H]1Nc1ccccc12)S(=O)(=O)c1ccccc1 (stereo not given in full),x,-1,x,x,x,5,x,x,
COc1ccc2ccccc2c1C1CC(=O)N2CN(Cc3ccco3)CSC2=C1C#N (stereo not given),0,-1,-7,2,49*,-1,26,14*,
CSc1nc(-c2ccccc2)nn1C(=O)c1ccccc1,1,-1,6,7,2,4,x,x,
CCOC(=O)CC[C@@]1(C(=O)OCC)C[C@@H](CC(=O)NCC23CC4CC(CC(C4)C2)C3)C(=O)N2CCCC=C21,0,-1,x,x,1,5,x,x,
CCOC(=O)c1c(NC(=O)/C=C/C(=O)O)sc(C)c1-c1ccc(Cl)cc1,0,1,-3,-2,46*,13,46*,11*,
CCCN(CCC)S(=O)(=O)c1ccc(C(=O)Nc2ccc(S(=O)(=O)Nc3nnc(CC)s3)cc2)cc1,0,1,1,x,80*,8,84*,54*,
CC(C)(CO)CNC1CCCN(C2Cc3ccccc3C2)C1 (stereo not given),-1,0,2,4,-1,5,x,x,
COc1ccc(OC)c(S(=O)(=O)Nc2cccc3ccc(O)cc23)c1,0,4,-1,8,9,2,x,x,
Cc1c(C(=O)N2CCOCC2)sc2ncnc(N3CCc4ccccc4C3)c12,1,-1,0,28,-3,-10,x,x,
COc1ccc2c(c1OC)C(=O)OC2CC(=O)c1ccc(O)c(O)c1 (stereo not given),0,-1,1,0,5,0,x,x,
O=C(Nc1cccnc1)c1ccc(COc2cc(Cl)ccc2Cl)o1,0,6,-6,19,3,8,x,x,
Cc1ccc(S(=O)(=O)Nc2cc(-c3ccc(Cl)cc3)nn2C)cc1,0,0,0,2,48*,3,48*,11*,
SMILES,KLK7 zymogen act,ADAM17 inh,NR3A LBD binder,AHR act,rCAG RNA binder,ADAM10 inh,rCAG bind conf,DNA CAG counter,others
CN(C)c1ccc(-c2noc(C3CCN(S(=O)(=O)c4cccc(C(=O)O)c4)CC3)n2)cc1,-1,1,6,-1,65*,13,68*,32*,
COC(=O)c1c(NC(=O)C2CCCCC2C(=O)O)sc2c1CCCCC2 (stereo not given),0,-7,1,5,48*,-24,33,5.7*,
N#Cc1cc(F)cc(OC[C@@H](O)CN2CCC(C(O)(c3ccccc3)c3ccccc3)CC2)c1,0,-1,x,x,-3,3,x,x,
O=C(CCN1C(=O)S/C(=C\c2ccccc2)C1=O)Nc1ccc(O)cc1C(=O)O,-1,-2,-3,0,46*,-6,33,8.4*,
CCN=c1scc(C)n1/N=C/c1cc(Br)c(O)c(Br)c1,-4,-8,-3,2,36*,-28,42*,18*,
COc1cc(C(=O)NNC(=O)c2ccc3c(c2)OCCO3)cc(OC)c1OC,-1,-8,1,-1,2,-30,x,x,
COc1cc(-c2nnc(SCC(=O)N3C(C)CCCC3C)o2)cc(OC)c1OC (stereo not given),0,1,x,x,-2,-1,x,x,
Cc1ccc(CNC(=O)C(C)OC(=O)c2ccco2)cc1 (stereo not given),0,0,-1,-2,56*,4,2,-1,
Oc1c(N=Nc2nn[nH]n2)ccc2ccccc12,0,-5,x,x,47*,-10,61*,30*,
CC1S/C(=N/N=C/c2cccs2)NC1=O (stereo not given),0,3,-2,30,0,0,x,x,
Nn1c(SCC(=O)N2CCOCC2)nnc1-c1cc(-c2ccc(F)cc2)n[nH]1,0,5,x,x,2,2,x,x,
CCCCn1c(N)c(N(CC)C(=O)c2ccc(N3CCCC3=O)cc2)c(=O)[nH]c1=O,1,-4,9,0,0,-4,x,x,
